The target of the test is Fibroblast growth factor 2 (Homo sapiens) (UniProt P09038). In words: basic fibroblast growth factor binding to printed compounds – biochemical, small-molecule microarray, 635/667 nm fluorescence, primary screen (AID 1133). The settings on record: FGF2, fluorescence 635/667, higher = more signal.
Chain of Fibroblast growth factor 2 (Homo sapiens) (P09038 whole entry, looked up): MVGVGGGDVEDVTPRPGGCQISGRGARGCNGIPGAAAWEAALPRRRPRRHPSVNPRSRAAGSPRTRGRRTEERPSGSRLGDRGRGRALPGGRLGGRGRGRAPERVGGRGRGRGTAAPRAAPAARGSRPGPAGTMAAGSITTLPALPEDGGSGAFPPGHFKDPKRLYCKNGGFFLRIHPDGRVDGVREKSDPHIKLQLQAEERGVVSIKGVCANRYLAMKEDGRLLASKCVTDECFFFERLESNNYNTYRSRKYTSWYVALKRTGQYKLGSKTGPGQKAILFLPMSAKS
For `C=CCC(OC(C)=O)[C@@H]1[C@@H](N(Cc2cccc3ccccc23)C(=O)c2cccc3ccccc23)c2cc(OCCCO)ccc2N1C(=O)c1ccc2ccccc2n1` (stereo partly specified), the composite z-score stood at 0.494.

As to `COc1ccc(C(O)C2C=CC3C(=O)NC(=O)C3N2Nc2ccccn2)cc1OCc1ccccc1` (stereo unspecified), the composite z-score is -1.37.

With `CCCN1C(=O)[C@@]2(CCC(=O)OC(C)(C)C)N=C(c3ccc(OCCCO)cc3)O[C@H]2c2ccccc21`, the composite z-score is 1.53.

In turn, `COc1cccc(C(=O)O[C@H]2CC[C@]3(C)C4=C(CCC3C2(C)C)[C@]2(C)CC[C@H]([C@H](C)CCCC(C)C)[C@@]2(C)CC4)c1` (stereo partly specified) showed a composite z-score of 0.281.

`COc1cc2c(cc1OC)CN(C(=O)[C@@H]1[C@H]3C(=O)O[C@H](c4ccccc4)[C@H](c4ccccc4)N3[C@H](c3ccccc3OCCO)[C@@]13C(=O)Nc1ccc(C#CCNC(N)=O)cc13)CC2`: the composite z-score was 0.748.

Take `CN(C)CCCCNC(=O)[C@H]1C[C@H]2C(=O)N[C@@H](Cc3ccccc3)C(=O)N2[C@H]1c1ccc(O)cc1`: the composite z-score was found to be 1.64.

Regarding `COc1ccc(CCN2C(=O)[C@@]3(Cc4ccccc42)c2ccccc2C(=O)N(Cc2ccccc2Cl)[C@H]3c2ccc(CO)cc2)cc1`, the composite z-score is -0.157.

`CCCCCCCCCCC(O)C1C=CC2C(=O)N(Cc3ccccc3)C(=O)C2N1n1cnnc1` (stereo unspecified): the composite z-score is -0.982.

For `COCCOC(=O)N1C(=O)[C@@]2(c3cc(C#CCC(C(=O)OC)C(=O)OC)ccc31)[C@H](C(=O)N1CCN(c3ncccn3)CC1)[C@H]1C(=O)O[C@H](c3ccccc3)[C@H](c3ccccc3)N1[C@@H]2c1ccc(OCCO)cc1`, the composite z-score amounted to 1.2.

In the case of `C=C(COC)C(=O)CC[C@@H](OC(=O)c1cccnc1)c1ccc(CO)o1`, the composite z-score amounted to 1.46.

`C=C[C@@H](COC(C)=O)N(Cc1ccc([N+](=O)[O-])cc1)S(=O)(=O)c1ccc(Br)cc1` yielded a composite z-score of 0.54.

In turn, `O=C1O[C@@H](c2ccccc2)[C@@H](c2ccccc2)N2[C@@H](c3ccc(O)cc3)[C@]3(C(=O)Nc4ccc(C#CC5(O)CCCCCC5)cc43)[C@@H](C(=O)N3CCCCCCC3)[C@H]12` displayed a composite z-score of 1.62.

Compound `COC(=O)C[C@@H]1C[C@H](C)[C@]2(O1)C(=O)N(Cc1ccccc1)c1ccc(NC(C)=O)cc12` returned a composite z-score of 0.471.

For the compound `CC(C)(C)N1CC=CC23O[C@@H]4C=CCOC(=O)[C@@H]4[C@H]2C(=O)N(CCCCCO)[C@@H]3C1=O` (stereo partly specified), the composite z-score was -0.326.

Take `C=CCN1C(=O)[C@]2(O[C@H](CCO)[C@@H]([Si](C)(C)c3ccc(OC)cc3)[C@@H]2C)c2cc(NC(=O)[C@H](C)O)ccc21`: the composite z-score amounted to 0.313.

Take `C=CC(=C)C1=CCO[C@@H]1[C@H]1CCCN1S(=O)(=O)c1ccccc1[N+](=O)[O-]`: the composite z-score was found to be 0.174.

In the case of `COc1ccc(NN2C(C(O)c3ccc(OC)c(OCc4ccccc4)c3)C=CC3C(=O)N(C4CCCCC4)C(=O)C32)cc1` (stereo unspecified), the composite z-score came out at 0.0862.

`[N-]=[N+]=NCc1ccccc1[C@@H]1OC(c2ccc(OCCCO)cc2)=N[C@]1(Cc1ccccc1)C(=O)N1CCCCC1` registered a composite z-score of 1.55.

In turn, `CC(C)(C)N1CC=CC23O[C@@H]4/C=C\CCCOC(=O)C4[C@H]2C(=O)N(CCO)[C@@H]3C1=O` (stereo partly specified) returned a composite z-score of -0.57.

The compound `O=C1O[C@H](c2ccccc2)[C@H](c2ccccc2)N2[C@H]1[C@@H](C(=O)O)[C@]1(C(=O)Nc3ccc(C#CC4=CCCCC4)cc31)[C@H]2c1ccc(OCCO)cc1` registered a composite z-score of 0.919.

For `COC(=O)C[C@H]1O[C@]2(C(=O)N(Cc3ccccc3)c3ccc(NC(C)=O)cc32)[C@@H](C)[C@@H]1[Si](C)(C)c1ccc(OC)cc1`, the composite z-score amounted to 0.52.

In the case of `CC(C)CNC(=O)[C@@H]1c2ccccc2C(=O)N(Cc2cc(C(F)(F)F)cc(C(F)(F)F)c2)[C@H]1c1ccc(CO)cc1`, the composite z-score is -0.124.

As to `COc1ccccc1CN1C(=O)c2ccccc2[C@@H](C(=O)NCCN2CCOCC2)[C@@H]1c1ccc(CO)cc1`, the composite z-score came out at 1.26.

With `NCCCCCCNC(=O)[C@H]1C[C@H]2C(=O)NCC(=O)N2[C@H]1c1cccc(OCCO)c1`, the composite z-score turned out to be 1.55.

`COCCOC(=O)N1C(=O)[C@@]2(c3ccccc31)[C@H](C(=O)NC[C@H](O)c1ccccc1)[C@H]1C(=O)O[C@H](c3ccccc3)[C@H](c3ccccc3)N1[C@@H]2c1ccc(OCCO)cc1` gave a composite z-score of 1.77.

In turn, `CC(C)N1CC=CC23O[C@@H]4C=CCOC(=O)[C@@H]4[C@H]2C(=O)N(CCO)[C@@H]3C1=O` (stereo partly specified) gave a composite z-score of -1.33.

As for `COC(=O)[C@@]1(Cc2ccccc2)[C@H]2c3cc(C(=O)N4CCCC4)n(C)c3C[C@H]2CN1C(=O)c1ccccc1`, the composite z-score was -0.915.

As for `O=C1[C@]2(CO)C=C(Br)[C@@H](C[C@@H]2c2ccccc2)[C@@]12CO2`, the composite z-score came out at 0.118.

In turn, `CCCCC(O)C1C=CC2C(=O)N(C3CCCCC3)C(=O)C2N1Nc1ccc(OC)cc1` (stereo unspecified) gave a composite z-score of -0.0692.

`COc1ccc(C(O)C2C=CC3C(=O)N(c4ccccc4)C(=O)C3N2Nc2ccc([N+](=O)[O-])cc2)cc1OCc1ccccc1` (stereo unspecified) showed a composite z-score of 0.156.

For the compound `Cc1ccc(S[C@]2(C(=O)NCc3ccccc3)CC(=O)N(Cc3ccccc3)[C@@H]2c2ccc(CO)cc2)cc1`, the composite z-score was -0.524.

Compound `C=C(COC)/C(=C/C[C@H](OC(=O)c1ccncc1)c1cccc(OCCO)c1)c1cc(C(=O)OC)ccc1OC` registered a composite z-score of 0.245.

On to `COC(=O)[C@@]1(Cc2ccccc2)[C@H]2c3cc(C(=O)N(C)C)n(Cc4cc(C)n(C)n4)c3C[C@H]2CN1C(=O)c1ccccc1`, for which the composite z-score was -0.768.

Compound `COC(=O)[C@@]1(Cc2ccccc2N=[N+]=[N-])COC(c2ccc(OCCCO)cc2)=N1` displayed a composite z-score of 0.3.

Compound `CN1CCC(CCCO)=CC1c1ccc(CN2CCCC2)cc1` (stereo unspecified) showed a composite z-score of 1.65.

The compound `CC(=CC1CCCCC1)[C@@H](NC(=O)c1ccc(C(F)(F)F)cc1)c1ccc(-c2ccccc2)cc1` showed a composite z-score of -0.58.

Values taken from PubChem BioAssay.
